# Assay results taken from PubChem BioAssay.
# Active and inactive are the calls of the source.
# What was measured:
# [1] = tested on: Plasmodium falciparum Sir2 (PF13_0152, Sir2A); assay: pfSir2 binders on small-molecule microarrays, primary screen, biochemical, small-molecule microarray, 635 nm fluorescence (AID 1098); details: small-molecule microarray binding, fluorescence 635 nm; higher = more signal;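 also: score merges spot fluorescence intensity with its signal-to-noise ratio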
# [2] = small-molecule microarray binders of probe aDKK1, primary screen, biochemical, biotinylated probe, 635/667 nm fluorescence (AID 1099); details: higher = more signal;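 also: score merges 667nm spot fluorescence with signal to noise across triplicate slides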
# [3] = small-molecule microarray binders of probe aCHRDL2, primary screen, biochemical, biotinylated probe, 635/667 nm fluorescence (AID 1100); details: higher = more signal
# [4] = splicing luciferase reporter signal modulators, primary screen, spliceosome inhibition project, cell-based, HEK293, splice +/- reporter (AID 1101); details: luminescence, 24 h, higher = more signal, called active from +8 up or from −8 down;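 also: HEK293 cells carrying a splicing-competent luciferase reporter gene; test concentration not given here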
# [5] = target: Fibroblast growth factor 10 (Homo sapiens) (UniProt O15520); assay: FGF10 binders on small-molecule microarrays, primary screen, biochemical, small-molecule microarray, 635 nm fluorescence (AID 1102); details: FGF10 binding, fluorescence 635 nm, higher = more signal
# [6] = tested on: glycogen synthase kinase-3 (GSK3A per assay name; protocol says GSK3B); assay: GSK3 binders on small-molecule microarrays, primary screen, biochemical, small-molecule microarray, 635 nm fluorescence, GSK3A (AID 1103); details: small-molecule microarray binding, fluorescence 635 nm; higher = more signal; also: the record names both GSK3A and GSK3B
# [7] = target: Epidermal growth factor receptor (Homo sapiens) (UniProt P00533); assay: EGFR binders on small-molecule microarrays, primary screen, biochemical, small-molecule microarray, 635 nm fluorescence (AID 1104); details: EGFR binding, higher = more signal;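 also: score merges 667 nm emission intensity with spot signal to noise over triplicate slides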
# [8] = target: Follistatin-related protein 3 (Homo sapiens) (UniProt O95633); assay: FSTL3 binders on small-molecule microarrays, primary screen, biochemical, small-molecule microarray, 635 nm fluorescence (AID 1105); details: FSTL3 binding, higher = more signal;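 also: score merges emission near 667 nm and signal to noise per printed spot across three slides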
# [9] = target: Dickkopf-related protein 1 (Homo sapiens) (UniProt O94907); assay: DKK1 binders on small-molecule microarrays, primary screen, biochemical, small-molecule microarray, 635 nm fluorescence scan (AID 1106); details: DKK1 binding, higher = more signal;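 also: score merges emission near 667 nm with signal to noise over three replicate slides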
# [10] = tested on: Inhibin beta A chain (activin A); assay: INHBA (activin A) binders on microarrays, primary screen, biochemical, small-molecule microarray, 635 nm fluorescence scan (AID 1107); details: small-molecule microarray binding, higher = more signal;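 also: mouse activin A protein probed at 4.33 µg/mL on printed slides; score merges bound-protein fluorescence near 667 nm with spot signal-to-noise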
# [11] = tested on: Human papillomavirus type 1a protein E7 (residues 44-93); assay: HPV1a E7 fragment binders on microarrays, primary screen, biochemical, small-molecule microarray, residues 44-93, 635 nm fluorescence (AID 1108); details: small-molecule microarray binding, fluorescence 635 nm; higher = more signal;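 also: E7 fragment applied at 1 µg/mL in TBST for 1 h at 4 C; score combines spot fluorescence with its signal to noise ratio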
# [12] = modulators of HCV replicon luciferase signal, primary screen, HCV replication inhibitor project, Huh7 cells, luciferase reporter (AID 1109); details: 48 h, higher = more signal;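 also: huh7 hepatoma cells harbouring a luciferase neomycin HCV replicon reporter; luciferase luminescence as measure of HCV replicon replication; test concentration not given here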
# [13] = target: Left-right determination factor 2 (Homo sapiens) (UniProt O00292); assay: LEFTY2 binders on small-molecule microarrays, primary screen, biochemical, small-molecule microarray, 635 nm fluorescence scan (AID 1110); details: LEFTY2 binding, higher = more signal
# [14] = target: Calmodulin-1 (Homo sapiens) (UniProt P0DP23); assay: CALM1 binders on microarrays, EGTA buffer, profiling panel, biochemical, small-molecule microarray, Cy5-labelled CALM1 (AID 1111); details: Cy5-CALM1 binding fluorescence, higher = more signal;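 also: labelled calmodulin applied in Tris saline Tween buffer holding calcium plus EGTA and DTT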
# [15] = target: Calmodulin-1 (Homo sapiens) (UniProt P0DP23); assay: calcium-bound CALM1 binders on microarrays, profiling panel, artefact control for SMM control-protein annotation, biochemical, small-molecule microarray, Cy5-labelled CALM1, plus calcium (AID 1112); details: Cy5-CALM1 binding fluorescence, higher = more signal;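 also: score merges spot fluorescence with signal to noise from triplicate slides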
# [16] = small-molecule microarray binders of probe aWnt5a, primary screen, biochemical, biotinylated probe, 635/667 nm fluorescence (AID 1113); details: higher = more signal;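 also: score merges 667 nm fluorescence intensity with signal-to-noise per printed feature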
# [17] = small-molecule microarray binders of probe aShh, primary screen, biochemical, biotinylated probe, 635/667 nm fluorescence (AID 1114); details: higher = more signal;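 also: probe is biotin-labelled aShh protein from a stem cell growth factor screen; measures binding of labelled protein to compounds printed on the slide; score merges feature fluorescence at 667 nm with signal-to-noise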
# [18] = small-molecule microarray binders of probe aNog, primary screen, biochemical, biotinylated probe, 635/667 nm fluorescence (AID 1115); details: higher = more signal;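 also: probe is biotinylated aNog protein used at 0.15 µg/mL for 1 h at 4 C; z-score combines 667 nm fluorescence of each spot with its signal to noise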
# [19] = target: Torsin-1A-interacting protein 1 (Homo sapiens) (UniProt Q5JTV8); assay: LAP1 binders from COS7 cell lysate, primary screen, small-molecule microarray, 635/667 nm fluorescence (AID 1116); details: COS7-hLAP1 lysate binding, 635 nm fluorescence, higher = more signal
# [20] = target: Alpha-bungarotoxin (Bungarus multicinctus) (UniProt P60615); assay: alpha-bungarotoxin binders on microarray, profiling panel, artefact control for SMM control protein annotation, biochemical, small-molecule microarray, Alexa647 label, 635/667 nm fluorescence (AID 1117); details: alpha-BTX-A647 binding fluorescence, higher = more signal
# Sequence of Alpha-bungarotoxin (Bungarus multicinctus) (P60615 whole entry, looked up): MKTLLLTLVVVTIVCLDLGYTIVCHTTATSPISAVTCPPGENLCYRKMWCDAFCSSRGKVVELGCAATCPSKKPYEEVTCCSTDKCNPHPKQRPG
# Sequence of Epidermal growth factor receptor (Homo sapiens) (P00533 whole entry, looked up): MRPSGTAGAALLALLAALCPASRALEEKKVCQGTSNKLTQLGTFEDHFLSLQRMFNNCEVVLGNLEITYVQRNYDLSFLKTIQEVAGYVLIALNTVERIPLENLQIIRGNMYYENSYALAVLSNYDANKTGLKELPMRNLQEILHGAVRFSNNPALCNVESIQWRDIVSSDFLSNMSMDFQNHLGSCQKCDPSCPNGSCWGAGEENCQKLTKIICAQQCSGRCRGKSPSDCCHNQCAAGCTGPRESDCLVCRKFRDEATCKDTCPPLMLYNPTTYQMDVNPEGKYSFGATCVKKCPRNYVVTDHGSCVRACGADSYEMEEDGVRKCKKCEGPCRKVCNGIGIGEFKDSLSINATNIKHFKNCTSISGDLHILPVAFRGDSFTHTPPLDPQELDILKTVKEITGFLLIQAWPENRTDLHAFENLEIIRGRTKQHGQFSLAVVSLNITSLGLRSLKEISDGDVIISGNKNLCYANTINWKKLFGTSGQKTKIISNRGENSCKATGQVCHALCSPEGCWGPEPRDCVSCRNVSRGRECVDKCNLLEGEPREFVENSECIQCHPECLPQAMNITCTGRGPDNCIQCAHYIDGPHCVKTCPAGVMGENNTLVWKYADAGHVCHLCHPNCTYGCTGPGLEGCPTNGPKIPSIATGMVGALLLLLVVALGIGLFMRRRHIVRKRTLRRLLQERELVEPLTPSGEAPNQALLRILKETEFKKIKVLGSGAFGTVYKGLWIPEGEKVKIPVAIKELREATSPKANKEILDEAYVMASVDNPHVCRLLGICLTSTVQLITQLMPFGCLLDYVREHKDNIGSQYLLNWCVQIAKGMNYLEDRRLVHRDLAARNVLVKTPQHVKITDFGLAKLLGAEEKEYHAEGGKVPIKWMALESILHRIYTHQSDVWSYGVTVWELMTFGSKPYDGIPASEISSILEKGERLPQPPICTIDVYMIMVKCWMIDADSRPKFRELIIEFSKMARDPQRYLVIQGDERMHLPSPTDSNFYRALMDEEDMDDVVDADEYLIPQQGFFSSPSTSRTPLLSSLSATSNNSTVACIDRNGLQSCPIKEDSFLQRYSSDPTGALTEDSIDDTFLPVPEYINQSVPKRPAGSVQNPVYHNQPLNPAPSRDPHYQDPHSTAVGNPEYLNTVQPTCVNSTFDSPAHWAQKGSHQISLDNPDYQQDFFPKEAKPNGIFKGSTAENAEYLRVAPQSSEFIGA
# Sequence of Torsin-1A-interacting protein 1 (Homo sapiens) (Q5JTV8 whole entry, looked up): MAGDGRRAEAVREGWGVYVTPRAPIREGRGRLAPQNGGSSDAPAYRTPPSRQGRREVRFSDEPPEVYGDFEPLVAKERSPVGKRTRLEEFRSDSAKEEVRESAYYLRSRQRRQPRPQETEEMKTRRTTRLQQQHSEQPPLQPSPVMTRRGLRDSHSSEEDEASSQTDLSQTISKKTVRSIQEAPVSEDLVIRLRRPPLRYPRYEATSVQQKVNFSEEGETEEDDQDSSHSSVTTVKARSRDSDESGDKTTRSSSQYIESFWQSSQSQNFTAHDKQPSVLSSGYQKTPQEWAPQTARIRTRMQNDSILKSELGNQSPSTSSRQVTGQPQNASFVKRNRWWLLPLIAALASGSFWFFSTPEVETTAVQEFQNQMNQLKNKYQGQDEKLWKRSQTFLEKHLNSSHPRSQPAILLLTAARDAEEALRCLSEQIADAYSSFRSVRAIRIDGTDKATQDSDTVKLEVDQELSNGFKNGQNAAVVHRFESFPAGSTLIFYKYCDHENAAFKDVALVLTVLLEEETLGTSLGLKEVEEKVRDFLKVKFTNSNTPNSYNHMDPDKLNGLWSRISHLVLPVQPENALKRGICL
# Sequence of Left-right determination factor 2 (Homo sapiens) (O00292 whole entry, looked up): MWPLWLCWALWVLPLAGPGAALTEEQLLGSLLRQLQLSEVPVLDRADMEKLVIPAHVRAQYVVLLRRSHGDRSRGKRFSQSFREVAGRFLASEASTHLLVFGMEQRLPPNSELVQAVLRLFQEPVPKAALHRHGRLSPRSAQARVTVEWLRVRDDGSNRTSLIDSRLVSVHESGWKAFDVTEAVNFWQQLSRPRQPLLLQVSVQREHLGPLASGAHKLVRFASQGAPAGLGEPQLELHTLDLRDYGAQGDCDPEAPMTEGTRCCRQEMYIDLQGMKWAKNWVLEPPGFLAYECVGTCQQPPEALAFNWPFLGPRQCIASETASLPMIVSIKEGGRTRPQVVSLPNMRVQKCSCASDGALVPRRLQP
# Sequence of Fibroblast growth factor 10 (Homo sapiens) (O15520 whole entry, looked up): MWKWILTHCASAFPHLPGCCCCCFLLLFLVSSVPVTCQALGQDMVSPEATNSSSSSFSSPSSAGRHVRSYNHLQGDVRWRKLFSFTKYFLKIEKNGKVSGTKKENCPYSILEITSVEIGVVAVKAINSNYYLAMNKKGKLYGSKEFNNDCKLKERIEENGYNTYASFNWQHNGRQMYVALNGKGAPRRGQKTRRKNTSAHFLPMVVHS
# Sequence of Dickkopf-related protein 1 (Homo sapiens) (O94907 whole entry, looked up): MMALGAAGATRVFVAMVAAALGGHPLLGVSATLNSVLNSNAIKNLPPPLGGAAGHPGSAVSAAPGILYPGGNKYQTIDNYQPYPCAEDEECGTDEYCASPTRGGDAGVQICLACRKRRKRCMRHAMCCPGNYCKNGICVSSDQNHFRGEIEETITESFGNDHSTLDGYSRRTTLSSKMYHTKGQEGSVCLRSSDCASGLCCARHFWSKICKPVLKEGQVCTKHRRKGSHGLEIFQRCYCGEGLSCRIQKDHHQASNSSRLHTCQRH
# Sequence of Follistatin-related protein 3 (Homo sapiens) (O95633 whole entry, looked up): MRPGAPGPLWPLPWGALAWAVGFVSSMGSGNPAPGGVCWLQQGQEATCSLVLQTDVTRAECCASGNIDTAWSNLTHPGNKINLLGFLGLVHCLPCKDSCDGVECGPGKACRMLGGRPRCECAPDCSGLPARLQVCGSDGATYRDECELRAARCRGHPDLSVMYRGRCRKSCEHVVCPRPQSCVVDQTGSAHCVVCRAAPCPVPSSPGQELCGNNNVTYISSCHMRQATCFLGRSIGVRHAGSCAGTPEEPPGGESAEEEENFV
SMILES,composite z-score [1],composite z-score [2],composite z-score [3],z-score [4],composite z-score [5],composite z-score [6],composite z-score [7],composite z-score [8],composite z-score [9],composite z-score [10],composite z-score [11],z-score [12],composite z-score [13],composite z-score [14],composite z-score [15],composite z-score [16],composite z-score [17],composite z-score [18],composite z-score [19],composite z-score [20]
CCCC[C@@H]1C[C@H]1[C@@H](NC(=O)c1ccc(C(F)(F)F)cc1)c1ccc(C(=O)OC)cc1,0.234,0.172,0.158,-1.22 (inactive),0.743,0.352,0.6,1.09,0.583,1.32,0.733,-1.33,0.497,0.995,0.271,0.869,2.11,0.238,1.27,1.48
C=C(COC)C(=O)CC[C@@H](OC(=O)c1cccnc1)c1cccc(OCCO)c1,0.709,0.119,0.618,3.33 (inactive),1.27,-0.284,-0.0749,0.652,0.284,1.37,0.743,-1.64,-0.116,-0.725,-0.89,-0.0731,0.0121,1.09,0.295,-0.101
C=CCC(OC(C)=O)[C@@H]1[C@@H](N(Cc2ccc(-c3ccccc3)cc2)C(=O)c2cccc3ccccc23)c2cc(OCCCO)ccc2N1C(=O)c1ccc2ccccc2c1 (stereo not given in full),-0.859,1.11,-0.0972,-0.686 (inactive),0.256,0.201,-0.0576,0.5,-0.19,1.08,0.403,-0.464,-0.0981,0.187,0.188,-0.0685,-0.399,-0.258,-0.0482,0.971
CC1CC/C=C\[C@H]2OC34C=CCN(CCN5CCOCC5)C(=O)[C@H]3N(CCCCCCO)C(=O)[C@@H]4C2C(=O)O1 (stereo not given in full),0.195,-0.301,0.0746,0.433 (inactive),-0.721,-0.993,-1,-0.704,-0.355,0.516,-1.14,-0.709,-1.12,-0.482,-0.42,-0.232,-0.154,-0.305,-0.933,-0.307
O=C1C2C=CC(C(O)c3cccc(O)c3)N(Nc3ccccc3F)C2C(=O)N1c1ccccc1 (stereo not given),1.86,-0.143,0.247,-3.1 (inactive),-0.177,-0.127,-0.175,0.338,-0.128,0.452,0.623,-2.21,-0.31,-0.325,-0.607,-0.0425,0.656,-0.261,-0.165,-0.234
C=CCOC(=O)[C@@H]1[C@H]2C(=O)O[C@H](c3ccccc3)[C@H](c3ccccc3)N2[C@H](c2ccc(OCCOC(=O)[C@H]3C[C@H]4C(=O)NCC(=O)N4[C@H]3c3ccc(O)cc3)cc2)[C@@]12C(=O)Nc1ccc(I)cc12,1.57,0.159,0.21,1.14 (inactive),0.613,1.35,0.728,1.02,0.674,-0.0057,0.222,-2.09,0.606,0.342,-0.103,-0.0758,-0.294,0.036,1.27,1.74
COc1cccc(OC)c1C(=O)O[C@H]1[C@@H]2OC(=O)[C@H](Cc3cccc(Br)c3)C/C=C/C[C@@H](Cc3cccc(Br)c3)C(=O)O[C@H]2[C@@H](OC)O[C@@H]1CO,-0.178,0.281,0.325,0.0705 (inactive),0.927,0.277,-0.0525,0.735,0.298,0.42,0.479,-2.37,0.309,-0.108,-0.0545,-0.0869,0.111,0.113,0.482,0.528
CCCCC(=C=CC[C@H](O)c1ccc(OCCO)cc1)C[C@H](O)c1ccccn1,0.856,-0.0313,-0.112,0.107 (inactive),1.35,0.583,-0.229,0.416,0.215,0.669,1.31,-0.028,0.295,0.587,-0.758,-0.0758,-0.0011,0.253,0.875,0.634
O=C1C2C=CC(C(O)c3ccc([N+](=O)[O-])cc3)N(Nc3ccccc3)C2C(=O)N1c1ccccc1 (stereo not given),1.32,0.3,0.585,4.07 (inactive),0.466,0.273,-0.0215,0.481,-0.521,0.87,0.342,0.649,-0.0424,0.0871,-0.447,-0.0512,0.284,-0.175,-0.175,-0.0428
CCN(CC)c1ccc(N2CC=CC34O[C@@H]5C=CCOC(=O)[C@@H]5[C@H]3C(=O)N(CCCO)[C@@H]4C2=O)cc1 (stereo not given in full),0.481,-0.464,0.0573,-1.6 (inactive),-0.946,-1.11,-0.853,-0.69,-0.901,1.65,0.295,-0.427,-0.934,-1,0.319,-0.124,0.258,0.223,0.0016,-1.57
[N-]=[N+]=Nc1ccccc1[C@@H]1OC(c2ccc(OCCCO)cc2)=N[C@]1(Cc1ccccc1)C(N)=O,0.807,0.818,0.578,0.336 (inactive),-0.121,-0.235,-0.236,-0.294,-0.205,0.982,1.06,-0.837,-0.391,1.04,0.719,-0.166,0.173,-0.0956,0.0305,0.209
